Source: PubChem (National Center for Advancing Translational Sciences (NCATS))
LmPK inh = LmPK (Leishmania mexicana) enzyme inhibition. purified LmPK, Kinase-Glo ATP luminescence, 1 h. hit rate 0.37% among 290,000. Potency, µM (doses to about 57.5 µM), for the others: at the highest dose activity change, negative = inhibition, actives largely listed as inhibitors; note: potency is the fitted concentration of half-maximal effect; % is set by controls: 0 for no effect and ±100 for the full control effect
Target sequence (Q27686 whole entry, looked up): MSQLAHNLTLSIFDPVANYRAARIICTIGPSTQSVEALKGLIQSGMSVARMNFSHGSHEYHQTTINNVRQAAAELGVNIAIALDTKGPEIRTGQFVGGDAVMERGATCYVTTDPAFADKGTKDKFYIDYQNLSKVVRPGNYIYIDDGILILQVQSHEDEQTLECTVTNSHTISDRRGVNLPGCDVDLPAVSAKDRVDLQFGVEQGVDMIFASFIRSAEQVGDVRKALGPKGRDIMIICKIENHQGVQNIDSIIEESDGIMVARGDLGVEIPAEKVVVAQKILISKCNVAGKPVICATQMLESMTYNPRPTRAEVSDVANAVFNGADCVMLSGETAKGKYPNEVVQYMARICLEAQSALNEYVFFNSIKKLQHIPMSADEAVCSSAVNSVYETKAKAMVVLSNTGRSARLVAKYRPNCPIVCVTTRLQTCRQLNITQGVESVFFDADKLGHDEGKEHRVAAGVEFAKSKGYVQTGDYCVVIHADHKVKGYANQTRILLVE
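Pyruvate kinase activity monitored as ATP production (luciferase luminescence). Conditions: 0.1 nM enzyme, 0.5 mM PEP, 0.1 mM ADP, 1 h, RT; normalized against uninhibited and no-enzyme wells.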
Tb PYK inh = inhibitors of Trypanosoma brucei pyruvate kinase; Q57TT1; TbPYK enzyme, Kinase-Glo Plus ATP luminescence, 45 min; Potency, µM (doses to about 76.8 µM), for inactives: at the top dose activity, negative = inhibition, actives largely listed as inhibitors; hit rate 0.12% among 410,000; note: potency is the fitted concentration of half-maximal effect; % is set by controls: 0 for no effect and ±100 for the full control effect; nearly all actives have a fitted effect of over 50% in size
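T. brucei PYK with substrate was exposed to pin-transferred compounds across a concentration series, then started with 130 uM ADP (final). After 45 min at room temperature, Kinase-Glo Plus luminescence was read, normalized and curve-fitted.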
RE007 growth inh = less growth of the S. pombe RE007 Vpr strain; S. pombe RE007 Vpr strain, BacTiter-Glo ATP luminescence, 24 h; Potency, µM (series often up to 92.2 µM), inactives show top-dose activity change, negative = less growth, actives largely listed as inhibitors; hit rate 0.21% among 360,000; active = well fitted falling curve with a large enough effect; inconclusive = small, poorly fitted or top-dose-only effect; inactive = no such curve, though single readings can be large or run the other way; note: potency is the fitted concentration of half-maximal effect; % is set by controls: 0 for no effect and ±100 for the full control effect; nearly all actives have a fitted effect of over 50% in size
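Fission yeast RE007 carrying one integrated HIV-1 vpr copy, seeded at OD 0.01 in PMG+AL medium with 23 nL pinned compound. Grown 24 h at 30 degrees; viability read by BacTiter-Glo luminescence after 5 min.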
CHX counter = affects cycloheximide protein synthesis inhibition readout, counter-screen; cell reporter, cycloheximide protein synthesis inhibition counterscreen; max response, %; hit rate 12% among 300,000; in the data active = max response mostly above about 13%, no sharp cut-off; inactive = mostly below about 14%; note: read at 38.3 µM for the half of the compounds with a filed dose; 0% is about no effect
FBPA Giardia inh = blocks Giardia fructose-bisphosphate aldolase activity; A8B2U2; purified Giardia FBPA; Potency, µM (series often up to 59.6 µM), without a hit: at the highest dose activity, negative = inhibition, most hits filed as inhibitors; hit rate 0.71% among 290,000; AID 2451; note: potency is the fitted concentration of half-maximal effect; % is set by controls: 0 for no effect and ±100 for the full control effect; nearly all actives have a fitted effect of over 55% in size
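Giardia FBPA (40 nM reagent) was preincubated 10 min at RT with compound (up to 57.5 uM final), then substrate plus GAPDH/TPI/NAD/arsenate coupling system with diaphorase/resazurin was added; resorufin fluorescence (525/598 nm) was read after 20 min.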
Shiga inhibitor = blocks Shiga toxin action in Vero cells. Vero cells, Shiga toxin protein synthesis inhibition reporter. inhibition, % at 38.7 µM. hit rate 9.2% among 290,000. AID 2315; in the data active = inhibition mostly above about 28%, no sharp cut-off; inactive = mostly below about 43%; note: 0% is about no effect
An asterisk follows results filed as active; ? = inconclusive; · = no result given; [ ] = remark or other dose. This excerpt belongs to a sample that is enriched for hits. Unless noted, calls come from the whole dose curve; as a rule, active = well fitted curve in the direction sought with a large enough effect; inconclusive = small, poorly fitted or top-dose-only effect, or another doubt; inactive = no such curve, though single readings can be large; an effect the other way counts as inactive or inconclusive.

SMILES	LmPK inh	Tb PYK inh	RE007 growth inh	CHX counter	FBPA Giardia inh	Shiga inhibitor
COc1ccc(NC(=O)N2CCc3nc(COc4ccccc4)c4c(c3C2)CO[C@@H](C)C4)cc1	-4.2%[11.5 µM]	·	·	·	-0.2%[12.9 µM]	·
CC(/C=N/N1CCN(c2ccccc2)CC1)=C\c1ccco1	12.6µM*	?	-23.5%	43.7*	1.2%	37.3
O=c1ccn(C2CCCO2)c(=O)[nH]1 (configuration not stated)	·	-0.5%	-2.5%	·	·	·
COc1ccccc1NC(=O)c1ccc(-c2ccccc2F)o1	1.0%	2.6%	-1.7%	28.0*	-4.1%	70.4*
c1ccc(Nc2nc(NCc3ccco3)c3ccccc3n2)cc1	-1.8%	0.0%	13.1%	15.7*	-12.2%	32.9*
CCc1ccc(OCCOCCN2CCN(C)CC2)cc1	-0.5%	10.7%	-4.3%	11.9	?	17.7
Cc1cnc(NC(=O)CCCNC(=O)c2ccc(Cl)cc2)s1	·	3.8%	-7.8%	·	·	·
COc1cccc(C(=O)NNC(=O)Cc2csc(N)n2)c1	1.2%	-2.8%	-7.3%	3.9	0.9%	-18.5
Cc1cc(C(=O)N/N=C/c2cccc(Cl)c2Cl)no1	-2.1%	0.6%	20.3%	37.9*	-8.8%	76.2*
CCCCN1C(=O)/C(=C/C=C2\Oc3ccccc3N2CC)SC1=S	1.5%	-7.9%	6.4%	-6.4	-17.5%	9.8
O=S(=O)(c1ccc(N2CCCC2)cc1)C(F)(F)F	-0.6%	0.8%	1.2%	28.1*	-11.6%	71.8*
O=C(NCc1ccc(-c2nc3ccccc3s2)cc1)c1ccc(Br)o1	-4.0%	-9.1%	41.3%	27.7*	5.0%	39.5*
NC(=O)c1c(/N=C/c2cccs2)sc2c1CCCC2	5.9%	-25.5%	-1.5%	10.4*	-12.0%	20.6
CCCCNC(=O)C1C(c2ccc(C(F)(F)F)cc2)=Nc2ccccc2N1C(=O)c1cccc2ccccc12 (configuration not stated)	·	·	-17.3%	·	·	·
CCOC(=O)C1(Cc2ccccc2C)CCCN(C(=O)c2sccc2C)C1 (configuration not stated)	-4.6%	6.9%	-2.1%	29.3*	·	19.8
Cc1[nH]c2ccccc2c1C(=O)COC(=O)c1ccc([N+](=O)[O-])s1	4.1%	-2.3%	63.1µM*	-5.2	-17.4%	-12.6
CN1CCN(S(=O)(=O)c2ccc(NC(=O)Nc3cccc(Cl)c3)cc2)CC1	0.1%	?	19.1%	15.6*	-1.3%	11.0
CN1CC=C(/C=C/c2ccc(-c3ccccc3)cc2)CC1	2.5%	2.3%	-27.1%	42.9*	-13.5%	84.4*
CC(=O)OCC(CO)OC(C)=O (configuration not stated) (tested in a mixture with another compound)	·	·	·	-4.3	-3.2%	-15.8
O=C(O)C1CCCCC1C(=O)Nc1ccc(F)c(F)c1 (configuration not stated)	-1.0%	43.6%	10.0%	-3.2	11.2%	15.9
CCCCN(Cc1ccccc1)c1ncnc2nc[nH]c12	-4.1%	2.3%	11.6%	36.0*	3.6%	31.5*
Cc1cccc(C(=O)CC(=O)c2cc(Cl)ccc2O)c1	-11.8%	5.8%	?	27.4*	-16.1%	49.9*
O=[N+]([O-])c1cc2c(cc1/C=N/n1c(-c3ccccc3)n[nH]c1=S)OCO2	13.3%	?	-1.1%	43.1*	5.4%	55.0*
O=C(NCc1ccccc1Cl)c1ccc[nH]1	3.3%	-5.1%	-8.8%	-2.8	-9.7%	-1.6
Cc1cc(NC(=O)c2ccc(C#N)cc2)on1	1.6%	1.2%	12.0%	10.6*	-0.8%	19.8
SMILES	LmPK inh	Tb PYK inh	RE007 growth inh	CHX counter	FBPA Giardia inh	Shiga inhibitor
COc1ccc(/C=C/C(=O)Nc2ccc(OC)cc2[N+](=O)[O-])cc1	3.8%	-2.6%	-19.6%	-1.2	2.0%	-2.2
c1ccc(OCCn2c(-c3ccco3)nc3ccccc32)cc1	-5.9%	?	20.0%	19.8*	-8.0%	69.5*
CCOC(=O)c1sc(NC(=S)NC(=O)C2CCCC2)cc1C	1.0%	-0.6%	3.3%	11.1	-14.9%	10.3*
CCc1cccc(CC)c1NS(=O)(=O)c1ccc2c(c1)CCN2C(=O)C1CC1	·	-4.4%	·	·	·	·
CCOC(=O)c1sc(NC(=O)C2CC2)cc1C	2.6%	-5.9%	3.0%	15.3*	-0.3%	38.2*
CC(Sc1nc2ccccc2c(=O)n1C)C(=O)N(C)C1CCCCC1 (configuration not stated)	·	-8.0%	10.0%	·	·	·
COCCCNC(=O)CSC1=Nc2ccccc2C2=NC(CCC(=O)NCc3ccccc3OC)C(=O)N12 (configuration not stated)	·	-1.2%	·	·	·	·
CCS(=O)(=O)n1nc(-c2ccc(Cl)cc2)nc1SCc1ccccc1	0.2%	-20.5%	?	19.0*	-10.0%	59.8*
CCOc1ncccc1C(=O)OCC(=O)c1cc(C)n(Cc2ccco2)c1C	-1.8%	-5.0%	-3.6%	26.9*	-5.6%	67.0*
Cc1cccc(-c2nnc(SCc3cc(=O)[nH]c4ccccc34)n2C)c1	7.6%	-5.0%	12.6%	-4.0	15.3%	7.7
Cc1cc(C)nc(-n2nc(C)c3c2N(Cc2ccccc2C)C(=O)CC3c2ccc(Cl)cc2)n1 (configuration not stated)	·	4.2%	·	·	·	·
COc1ccc2[nH]cc(CCNc3ncncc3-c3ccccc3C(F)(F)F)c2c1	·	·	·	·	-2.3%	·
CCOC(=O)c1cnc2ccc(Cl)cc2c1Nc1ccc(OCC)cc1	·	4.0%	·	·	·	·
Cc1ccc(CCNS(=O)(=O)c2ccc3c(c2)C(C(C)C)C(=O)N3)cc1 (configuration not stated)	·	3.9%	·	·	·	·
COC(=O)CSc1nc(-c2cccs2)ccc1C#N	-0.1%	?	-12.0%	36.4*	-12.3%	49.8
Cn1/c(=N\NC(=O)C2CCCCC2)sc2ccccc21	-2.1%	-1.1%	-8.6%	36.9*	0.2%	56.2*
CC1=NN(c2ccccc2)C(=O)C1c1ccccc1 (configuration not stated)	-2.4%	-8.3%	0.7%	1.0	-12.1%	8.2
CCOC(=O)CN(C(=O)CSc1nnc(-c2cccc(OC)c2)o1)c1ccc(F)cc1	-2.8%	9.0%	18.7%	14.7*	-10.2%	31.7
Cc1c(C(=O)N2CCCC2)oc2c1-c1nn(CC(=O)NC(C)c3ccccc3)cc1CC2 (configuration not stated)	·	-0.7%	·	·	·	·
CCSc1ncc(/C=N/Nc2ccc(Cl)cc2)n1C	-0.2%	-0.7%	?	77.4*	-15.5%	111.9*
CCc1ccc(NC(=O)c2sc3ncnc(N(C)C4CCCCC4)c3c2C)cc1	·	4.8%	·	·	·	·
CC(C)=CCC1=C(O)c2ccccc2C(=O)C1=O	·	·	·	·	1.12µM*	·
